This excerpt belongs to a sample that is enriched for hits.
TTR transcr act = TTR transcription activation, primary screen. SH-SY5Y TTR promoter Gaussia luciferase, luminescence; 100% = recombinant luciferase protein wells. activation, % at 16.7 µM. actives 1.3% (n = 92,000). AID 1117267;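 active = activation above the mean of all tested compounds plus 3 SD, cut at about 9.5% in these data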;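 also: cells exposed to compounds for one day before reading; 0% = median of all test compound wells on the plate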
HuH7 TTR inh = HuH7 TTR transcription inhibition, counter-screen | shares compounds with TTR transcr act | HuH7 TTR promoter-Gaussia luciferase reporter, luminescence | inhibition, % at 16.7 µM | actives 4% (n = 1,100) | AID 1117279;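 active = average inhibition above the solvent-only control wells' mean plus 3 SD, cut at about 15% in these data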;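 also: 0% = cells with DMSO only and 100% = cells with inhibitor control FD; inhibitors lower well luminescence so higher value means more inhibition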
TTR act confirm = confirmation of human transthyretin transcription activators; activation, % at 16.7 µM; shares compounds with TTR transcr act; SHSY5Y TTR promoter Gaussia luciferase, luminescence; 100% = purified Lucia enzyme wells, no cells; 1,100 tested, under 10 active; AID 1117280;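 active = mean activation above a set limit taken from the earlier primary screen, cut at about 11% in these data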;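 also: 0% = DMSO-treated cells and 100% = recombinant Lucia luciferase without cells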
Numbers without * were called inactive.

SMILES	TTR transcr act	others
Cn1ccc2c(-c3ccc(C(=O)O)cc3)cc3c(c21)C1CCC3C1 (centres undefined)	12*	HuH7 TTR inh=-12;TTR act confirm=0
O=C(CSc1ccc(-c2cccnc2)nn1)Nc1ccc(F)c(F)c1	-2
O=S(=O)(c1ccc(SCCOc2ccc(Br)cc2)nc1)N1CCCC1	-2
COc1ccc(OCC(=O)Nc2ccc(S(=O)(=O)N3CCCCC3)cc2)cc1	-1
CC(C)CNC(=O)OCc1cn(Cc2cccc(Cl)c2)nn1	1
O=C(CN1C(=O)S/C(=C\c2ccccn2)C1=O)Nc1ccc(F)cc1	-1
Cc1ccc(S(=O)(=O)c2nc(-c3ccco3)oc2SCC(N)=O)cc1	0
CCCCCCCCN1C(=O)[C@@H](CC(=O)N2CCSCC2)C[C@@]2(C(=O)OC)C1=C[C@H](C(C)C)O[C@@H]2C1CC1	-1
Cn1cnnc1SCC(=O)Nc1ccc(F)cc1F	0
COc1ccc(OC)c(N/C=C2/CCCCC2=O)c1	11*	HuH7 TTR inh=4;TTR act confirm=1
Cc1cccc(C(=O)Nc2nc3ncccn3c2-c2ccc(F)cc2)c1	5
Cc1c(C2(O)CCCCC2)[nH]c2cc(C(F)(F)F)ccc12	-8
CCCn1c(SCC(=O)N2CCCc3ccccc32)nnc1-c1ccccn1	0
COc1ccc(C(=O)CCc2nc3ccccc3s2)cc1	0
COC(=O)[C@]12C[C@H](CC(=O)N3CCCC3)C(=O)N(CCc3ccc(OC)c(OC)c3)C1=C[C@H](COCc1ccccc1)O[C@@H]2C	-1
CCOC(=O)C1=C[C@@H](C(C)C)N(S(=O)(=O)c2ccc([N+](=O)[O-])cc2)[C@H]1c1ccccc1	-3
Cc1cc(C)n(CCCC(=O)O)n1	-2
CN1CCN(C(=O)/C(=C\c2cccs2)NC(=O)c2ccco2)CC1	9.7*	HuH7 TTR inh=3;TTR act confirm=-1
O=C(Nc1ccc(NC(=O)c2ccccc2Cl)c(Cl)c1)c1ccccn1	-2
Cc1ccccc1C1CCC2(CC1)CCN(CC[C@@H](O)c1ccccc1)C2=O (some centres undefined)	2
O=C(NC1CCCCN(Cc2ccc(Cl)cc2)C1=O)c1cc(-c2ccccc2)no1 (centres undefined)	-1
COc1cccc([C@@H]2CC=C(C(=O)O)[C@H](c3cccc(Cl)c3)N2S(=O)(=O)c2ccc(C)cc2)c1	-4
Nc1nnc(CSCc2ccccc2Cl)s1	0
COc1cc([N+](=O)[O-])ccc1NC(=O)C[n+]1cccc(C(C)=O)c1	1
O=C(COC(=O)c1ccc(O)cc1)Nc1ccc(N2CCCCC2)cc1	3
SMILES	TTR transcr act	others
COC(=O)CN1C(=O)N(c2ccccc2)C(N(O)C(=O)Nc2ccccc2)C1(C)C (centres undefined)	2
COc1cccc(N(CC(=O)N2CCCC2)S(C)(=O)=O)c1	1
Cc1ccc(C#N)c(SCc2cc3c(cc2Cl)OCO3)n1	6
O=C(NCCOc1ccc(Cl)cc1)c1ccco1	0
c1nc(NCC2CCCCO2)c2cc(-c3ccc4c(c3)OCO4)ccc2n1 (centres undefined)	-1
CCCCN1CCS(=O)(=O)N(Cc2cn(Cc3ccc(C)cc3)nn2)C(C(=O)OC)C1 (centres undefined)	-1
CCc1ccccc1NC(=O)[C@@H]1CCCN1S(=O)(=O)c1cccc2cccnc12	1
CCOC(=O)Cn1c(=O)oc2cc(S(=O)(=O)N3CCN(c4ccccn4)CC3)ccc21	-1
Cc1cccc(C)c1NC(=O)C(c1ccncc1)n1c(=O)c(-c2cc3ccccc3[nH]2)nc2ccccc21 (centres undefined)	-1
Cc1cc(OC(=O)c2ccc(Cl)cc2Cl)nc(C)n1	-2
COC(=O)c1ccc(-c2nc(-c3ccc(Br)o3)no2)cc1	-2
C[C@H](CO)N1C[C@H](C)[C@@H](CN(C)S(C)(=O)=O)Oc2ccc(NC(=O)CCC(F)(F)F)cc2C1=O	2
C#CCNC(=O)C[C@@H]1C(=O)N2CCCC3=C2[C@@]1(C(=O)OC)CCCC3	0
COc1ccc(C(=O)COc2ccccc2C(=O)Nc2ccccc2)cc1	0
Cc1ccc2nc(SCC(=O)NC3CC3)[nH]c2c1	-1
CCN1C(=NCCCOC(C)C)N[C@@H](c2ccccc2)[C@H](C(=O)OC)[C@H]1C	12*
O=C(c1ccoc1)N1CCCC(N2CCN(c3cccc(C(F)(F)F)c3)CC2)C1 (centres undefined)	0
CN1C(=O)CSc2ccc(NC(=O)NCc3ccc(F)cc3)cc21	-1
COc1ccc(C(=O)C2CCN(C(=O)c3ccco3)CC2)cc1	11*	HuH7 TTR inh=11;TTR act confirm=-1
O=C1[C@H]2[C@@H](/C=C/c3ccccc3)N3C(=O)CN(CCO)C(=O)[C@@]3(Cc3ccccc3)[C@H]2C(=O)N1c1ccccc1	0
O=C(NCCc1ccc(Cl)cc1)c1ccc(CS(=O)Cc2ccccc2Cl)o1 (centres undefined)	15*	HuH7 TTR inh=1;TTR act confirm=0
CC1(C)CC(=O)C=C(c2ccc(OC(F)(F)F)cc2)C1	12*	HuH7 TTR inh=-5;TTR act confirm=-1
Cc1ccc(Cn2c(N/N=C/c3ccncc3)nc3c2c(=O)n(C)c(=O)n3C)cc1	-2
O=C1NC(=O)N(Cc2ccccc2)CC1Br (centres undefined)	0
CC(C)CC1CCCC12NC(=O)NC2=O (centres undefined)	1
SMILES	TTR transcr act	others
CCCCCCCCN1C(=O)[C@@H](CC(=O)NCCc2ccccc2OC)C[C@@]2(C(=O)OC)C1=C[C@H](C(C)C)O[C@@H]2C1CC1	0
O=C(OCc1cn(Cc2ccccc2F)nn1)N1CCCC1	0
COc1ccc(C2(C)NC(=O)N(CC(=O)Nc3ccc4c(c3)OCO4)C2=O)cc1OC (centres undefined)	15*	HuH7 TTR inh=-12;TTR act confirm=1
CCCCn1c(SCC(=O)N2CCc3ccccc32)nnc1-c1ccncc1	17*	HuH7 TTR inh=-10;TTR act confirm=-1
C=CCC[C@@H](Cc1ccc(F)cc1)C(=O)OC[C@H](Cc1c[nH]c2ccccc12)NC(=O)[C@@H](CC=C)CC(=O)N[C@H](CO)Cc1ccccc1	-4
COc1ccc2[nH]c3c(c2c1)CCN[C@]31C(=O)N(Cc2ccccc2)c2ccccc21	1
CCCCNC(=O)C[C@H]1C[C@@]2(C(=O)OC)C(=C[C@H](C(C)C)O[C@@H]2C2CC2)N(Cc2ccc(Cl)cc2Cl)C1=O	0
CCOc1ccc(NC(=O)CN(C)C(=O)C2CC(=O)N(CCc3ccccc3)C2)cc1OCC (centres undefined)	25*	HuH7 TTR inh=-15;TTR act confirm=1
C[C@@H]1CCN(C2CC2)S(=O)(=O)c2ccc(N3CCC[C@@H]3CO)cc2O1	0
Cc1cc(Nc2ccc3c(c2)OCCO3)c2cccc(C)c2n1	0
C[C@H]1[C@@H](NC(=O)c2ccc(O)cc2)CC[C@@]23CCCN2C(=O)CCC[C@@H]13	-1
CCOc1ccc(C(NC(C)=O)c2ccc(OC)c(OC)c2)cc1 (centres undefined)	11*	HuH7 TTR inh=-5;TTR act confirm=1
CC(=O)c1cc(-c2ccc([N+](=O)[O-])cc2)c(=O)n2c1CCC2	0
CCCCCCCCN1C(=O)[C@@H](CC(=O)NCC2CCCCC2)C[C@@]2(C(=O)OC)C1=C[C@H](COCc1ccccc1)O[C@@H]2C	2
CCOc1ccc(CNC(=O)CCCn2nc(C)c3c(C)n(-c4ccc(C)cc4)nc3c2=O)cc1	-2
Cc1nonc1OC(C)CNCCNc1ccc([N+](=O)[O-])cc1 (centres undefined)	11*	HuH7 TTR inh=-20;TTR act confirm=1

From PubChem BioAssay
